SMILES strings stand for the structures. Several values for one entry are separate records, joined by “and”; a condition that tells them apart may be missing. Equal entries are not always repeated. Results filed as inconclusive are left out. Activity calls are given as the source filed them. Cut-off read from the data, not from the text of the source, unless noted: active = parasite load remaining mostly below about 12% (no sharp cut-off); inactive = mostly above about 10%.

A short description of assay [1]: compounds altering viability of human ES cells (AID 493140; call rule not given here;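 note: cells exposed to compounds for four days before counting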). Particulars: human embryonic stem cell survival screen; stronger effect = higher value.
Assay [2] in a line: P. berghei load reduction in hepatocytes – cell-based, HepG2, luciferase luminescence, HepG2 viability, primary screen (AID 624349).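 Note: 100% = mean of DMSO negative control wells on the same plate.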 Particulars: P. berghei liver stage in HepG2, luciferase luminescence, concentration not given here; parasite load remaining: stronger effect = lower value; viability: measured here: HepG2 viability without parasites.
The nature of assay [3]: viability loss with induced miR-34 in A549 – imaging, A549 dox-inducible miR-34, nuclei and caspase counts, primary screen (AID 1347080;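 active = compounds whose cell count with miR-34 switched on is under 0.7 times the count with it off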). As to conditions: A549 miR-34 inducible, Hoechst nuclei count, 48 h.
Assay [4] is described as follows: MELAS cybrid and Rieske KO viability enhancers – cell-based, MELAS cybrids, Rieske KO mouse fibroblasts, CellTiter-Glo, primary screen (AID 1508586;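 active = mean z-score across replicates of 1.96 or higher in either the MELAS or the Rieske mutant cell line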;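 note: z relative to plate mean and SD of compound and empty wells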). Particulars: low glucose.
Assay [5] can be described thus: blockers of MitoPT in mitochondria (AID 1580; call rule not given here). Particulars: isolated mitochondria, permeability transition inhibition.
The nature of assay [6]: blockers of polyQ-driven CASP3 activation – cell-based (AID 1583). As to conditions: polyglutamine-induced caspase-3 activation, cell assay; stronger effect = higher value;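 tested at 10 µM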.
A short description of assay [7]: yeast 75Q aggregation reduction – 75Q-TubU reporter (AID 1593). Particulars: Yeast 75Q polyglutamine aggregation reporter.
A short description of assay [8]: blockers of cytochrome c efflux from mitochondria – biochemical, purified mitochondria (AID 1603).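 Note: mouse liver mitochondria challenged with calcium chloride; signal normalized to the plate average as 100%.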 As to conditions: stronger effect = lower value.
A short description of assay [9]: polyglutamine aggregate formation blockers (AID 1604). As to conditions: polyglutamine-induced protein aggregation inhibition assay; stronger effect = higher value; tested at 2.5 µM.
Assay [10] is described as follows: rescue of PC12 cells from polyQ htt toxicity – LDH release (AID 1610). As to conditions: PC12 mutant huntingtin toxicity, final LDH at 4 uM, stronger effect = lower value.
A short description of assay [11]: glutamate transport activators, MN-1 cells, MN-1 cell line (AID 1612).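 Note: tested at 1 µM final; 0% = mean of DMSO vehicle wells on each plate; positive means more glutamate uptake than control and negative means less.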 As to conditions: MN-1 motor neuron cells, stronger effect = higher value.
Assay [12] can be described thus: 75Q-TubH aggregate inhibition, S. cerevisiae, yeast (AID 1616). As to conditions: S. cerevisiae 75Q-TubH polyglutamine aggregation suppression; stronger effect = higher value.
Assay [13] deals with ATP-dependent translocase ABCB1 (Homo sapiens) (UniProt P08183). Kind of assay: P-glycoprotein substrate transport blockade – cell-based (AID 377; in the data active = fluorescence slope change above about 50%). As to conditions: MDR1-expressing cells, fluorescent substrate accumulation slope; stronger effect = higher value; concentration not given here.
ATP-dependent translocase ABCB1 (Homo sapiens), sequence (P08183 whole entry, looked up): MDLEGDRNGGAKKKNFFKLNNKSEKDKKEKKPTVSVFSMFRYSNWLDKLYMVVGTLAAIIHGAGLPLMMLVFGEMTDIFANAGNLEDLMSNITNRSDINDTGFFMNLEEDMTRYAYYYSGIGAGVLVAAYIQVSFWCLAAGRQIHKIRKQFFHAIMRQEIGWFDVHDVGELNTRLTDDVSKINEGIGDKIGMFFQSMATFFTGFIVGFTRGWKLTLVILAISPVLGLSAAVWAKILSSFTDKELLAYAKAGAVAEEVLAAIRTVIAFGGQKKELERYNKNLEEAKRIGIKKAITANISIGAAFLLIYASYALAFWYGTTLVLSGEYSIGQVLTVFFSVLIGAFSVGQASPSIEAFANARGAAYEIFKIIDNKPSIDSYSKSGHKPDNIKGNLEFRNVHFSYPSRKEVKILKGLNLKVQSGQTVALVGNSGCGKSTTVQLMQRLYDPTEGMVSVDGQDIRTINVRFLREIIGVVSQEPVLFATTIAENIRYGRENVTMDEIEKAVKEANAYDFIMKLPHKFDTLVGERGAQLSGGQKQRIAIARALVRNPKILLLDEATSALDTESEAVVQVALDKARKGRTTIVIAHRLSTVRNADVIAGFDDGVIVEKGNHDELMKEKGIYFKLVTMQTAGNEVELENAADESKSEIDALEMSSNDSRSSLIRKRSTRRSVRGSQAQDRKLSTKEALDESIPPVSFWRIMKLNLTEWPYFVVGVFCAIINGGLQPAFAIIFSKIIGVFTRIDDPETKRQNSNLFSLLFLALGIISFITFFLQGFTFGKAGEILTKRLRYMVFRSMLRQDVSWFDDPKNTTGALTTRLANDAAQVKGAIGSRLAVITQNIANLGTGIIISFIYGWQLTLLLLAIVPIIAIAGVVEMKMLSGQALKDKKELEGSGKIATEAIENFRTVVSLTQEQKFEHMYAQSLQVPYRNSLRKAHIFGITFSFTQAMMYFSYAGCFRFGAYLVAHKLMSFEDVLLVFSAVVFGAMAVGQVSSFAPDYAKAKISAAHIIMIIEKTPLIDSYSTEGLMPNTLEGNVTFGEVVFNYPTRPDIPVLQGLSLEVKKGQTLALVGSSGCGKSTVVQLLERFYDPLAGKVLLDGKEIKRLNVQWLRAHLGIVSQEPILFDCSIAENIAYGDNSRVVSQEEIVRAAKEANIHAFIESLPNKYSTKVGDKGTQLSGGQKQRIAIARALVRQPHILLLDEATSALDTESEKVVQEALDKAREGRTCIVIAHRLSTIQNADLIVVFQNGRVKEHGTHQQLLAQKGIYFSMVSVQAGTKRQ
Where [14] appears, read: measured here: relative caspase fold change +Dox/-Dox.
[15] abbreviates: measured here: total cells with miR-34 induction, stronger effect = lower value.
The mark [16] stands for this setting: measured here: total cells without miR-34 induction.
Setting [17] is: MELAS cybrid survival, CellTiter-Glo 48 h, stronger effect = higher value.
[18] abbreviates: Rieske KO mouse fibroblast survival, CellTiter-Glo 72 h.
The mark [19] stands for this setting: stronger effect = lower value, cell number ratio, induced over uninduced.

Regarding `CN[C@@H]1[C@@H](O)[C@@H](O[C@@H]2[C@@H](O)[C@H](O[C@H]3O[C@H]([C@@H](C)NC)CC[C@H]3N)[C@@H](N)C[C@H]2N)OC[C@]1(C)O` (tested in a mixture with another compound), the survival in assay [1] was 18.8 (inactive). Further, in assay [2], the parasite load remaining is 54.7% (inactive) and 51.8% (inactive). In addition, in [2], the viability was 60.6% and 91.5%. Besides, the results for the fold change in [3] (stronger effect = lower value) and in assay [3] (setting [14]) were 1.02 (inactive) and 0.941, respectively. Further, the cell count came to 8090 in [3] (setting [15]) and 7960 in assay [3] (setting [16]). For the same compound, the z-score was -0.902 (inactive) in [4] (setting [17]) and -0.563 in [4] (setting [18]).
Take `CNc1ccc2oc(C[C@@H]3OC4(CC[C@@H]3C)O[C@H](C(C)C(=O)c3ccc[nH]3)[C@H](C)C[C@H]4C)nc2c1C(=O)O` (stereo partly specified): in assay [5], the EC50 is 1000 nM (active). For the same compound, the inhibition in assay [6] came to 86.4%. Moreover, the score in assay [7] is -0.79. For the same compound, the cytochrome c release ratio in [8] came to 0.48. The inhibition of aggregation in [9] turned out to be 51.9%. The compound further yielded a normalised LDH release in [10] of 1.68. In addition, the glutamate uptake change in assay [11] was -78%. This compound also registered an aggregation suppression score in assay [12] of -0.166. Further, the fold change in assay [3] (stronger effect = lower value) was 1.33 (inactive); in assay [3] (setting [14]) it was 0.886. Besides, the figures for the cell count in assay [3] (setting [15]) and in assay [3] (setting [16]) were 885 and 666, respectively.
Take `CCC1=C[C@@H]2CN3CCc4c([nH]c5ccccc45)[C@@](C(=O)OC)(C2)[C@@H]13`: the parasite load remaining in [2] was 9.8% (inactive). Besides, the viability in assay [2] was 47.4%. Besides, the fold change in [3] (setting [19]) is 0.949 (inactive) and 0.823 (inactive); in assay [3] (setting [14]), 1.22 and 0.88. Also, the cell count in assay [3] (setting [15]) was 8480 and 6230; in assay [3] (setting [16]), 8930 and 7580. In addition, the z-score in [4] (setting [17]) is -0.196 (inactive) and 0.501 (inactive); in [4] (setting [18]), -0.315 and -0.157.
In the case of `C[C@]12CC[C@H](O)C[C@H]1CC[C@@H]1[C@@H]2CC[C@]2(C)[C@@H](C3=CC(=O)OC3)CC[C@]12O`, the fluorescence slope change in assay [13] is 80.1% (active). In addition, the survival in assay [1] is 11.7 (inactive). In [2], the parasite load remaining was -9.15% (inactive) and 10.4% (inactive). Besides, in [2], the viability is 40.6% and 30.9%. The fold change is 0.981 (inactive) in assay [3] (stronger effect = lower value) and 1.54 in [3] (setting [14]). The results for the cell count in assay [3] (setting [15]) and in assay [3] (setting [16]) were 557 and 568, respectively. In addition, the z-score was -0.147 (inactive) in assay [4] (setting [17]) and 0.0544 in assay [4] (setting [18]).
For `C[C@]12CCC(=O)C=C1CC[C@@H]1[C@@H]2C(=O)C[C@]2(C)C(=O)CC[C@@H]12`, the survival in [1] is 4.17 (inactive). For the same compound, the parasite load remaining in [2] was 81.1% (inactive). Also, the viability in assay [2] was 96.5%. The fold change was 0.907 (inactive) in assay [3] (stronger effect = lower value) and 0.858 in assay [3] (setting [14]). The cell count in [3] (setting [15]) turned out to be 9500; in assay [3] (setting [16]), 10500. For the same compound, the z-score in assay [4] (setting [17]) was 0.15 (inactive); in [4] (setting [18]) it was -0.446.
Consider `C(#CCN1CCCC1)CN1CCCC1`, for which the fluorescence slope change in assay [13] was 19.7% (inactive). In addition, the survival in assay [1] is 6.42 (inactive). The parasite load remaining in assay [2] was 82.8% (inactive) and 98.5% (inactive). Further, the viability in [2] is 112% and 92.6%. Further, the fold change in assay [3] (setting [19]) is 0.85 (inactive); in assay [3] (setting [14]), 1.28. Moreover, the cell count came out at 8550 in assay [3] (setting [15]) and 10100 in [3] (setting [16]). Besides, the z-score was 0.0358 (inactive) in assay [4] (setting [17]) and -0.183 in [4] (setting [18]).
Turning to `CCOC(=O)c1cncn1[C@@H](C)c1ccccc1`, in assay [2], the parasite load remaining was 94.8% (inactive). The viability in assay [2] was 128%. Besides, the fold change is 0.937 (inactive) in assay [3] (stronger effect = lower value) and 0.906 in [3] (setting [14]). In addition, the cell count in [3] (setting [15]) turned out to be 8390; in [3] (setting [16]), 8960. Besides, the z-score in [4] (setting [17]) is -0.428 (inactive); in [4] (setting [18]) it was -0.415.

The values are drawn from PubChem BioAssay.
